Assay outcomes (PubChem)
This is a sample that favours compounds with a hit; in the whole collection about 5.2% have one here.
Vif inh: HIV Vif inhibition; 340,000 tested, 0.35% active; inhibition, % at 7.49 µM; HEK293T cells, Vif self-association by quenched fluorescence, imaging, 24 h; in the data active means inhibition above about 50%, passing the limit was not always enough; inconclusive means no clear call, values can overlap the other calls; inactive means below about 31%
esBAF inh: inhibitors of esBAF chromatin remodeling in mouse ES cells; reporter increase, % at 12.5 µM; 350,000 tested, 2% active; AID 602393; Bmi1-luciferase knock-in reporter, 24 h; 100% = twice the neutral-well signal; in the data active means activation above about 40%; inconclusive means no clear call, values can overlap the other calls;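 further: 0% = median of the plate's neutral control wells and 100% = double that signal; a rise in the Bmi1 reporter signal indicates esBAF inhibition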
SMARCA2 activ: increases SMARCA2 function in MMTV reporter cells. activation, % at 9.1 µM. 370,000 tested, 1% active. MG213 cells, MMTV-luciferase reporter, dexamethasone, overnight. AID 652017; in the data active means activation above about 7.8%;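 further: 0% = vehicle wells and 100% = reference activator wells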
SKN-1 inh: inhibitors of C. elegans SKN-1; C. elegans VP596 Pgst-4::GFP/RFP ratio, acrylamide-induced, 24 h; inhibition, % at 21.8 µM; 360,000 tested, 0.49% active;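 active means interference check ratio from 0.5 to 1.5 plus GFP to RFP signal ratio inhibition reaching or exceeding a fixed threshold, cut at about 30% in these data, passing the limit was not always enough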
NadD inh: blocks S. aureus nicotinate mononucleotide adenylyltransferase. purified NadD enzyme, colorimetric absorbance read-out. inhibition, % at 20 µM. 360,000 tested, 0.78% active; in the data active means inhibition above about 26%
GRIN3A LBD mod: modulators (binders) of human NR3A ligand-binding domain; 340,000 tested, 2.5% active; NR3A LBD differential scanning fluorimetry, Tm shift; 0% = protein alone, 100% = glycine-bound protein; Tm shift relative to glycine control, % at 25 µM; AID 1259313;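 active means melting temperature shift of at least 10% of the positive control shift, at one fixed dose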
Numbers without * were called inactive; ? = inconclusive; . = no result shown.

SMILES	Vif inh	esBAF inh	SMARCA2 activ	SKN-1 inh	NadD inh	GRIN3A LBD mod
O=C(CSc1ccccc1)Nc1ccc2c(c1)OCCO2	-6	54*	2	-3	-3	1
COc1ccc2[nH]cc(CCNC(=O)Nc3ccccc3)c2c1	-11	1	-2	10	-9	5
CC(/C=N/NC(=O)Cc1cccs1)=C\c1ccco1	-3	.	-2	15	2	1
CC1Cc2cc(S(=O)(=O)N3CCN(c4cccc(Cl)c4)CC3)ccc2N1C(=O)C1CC1 (centres undefined)	2	0	1	16	9	10*
N#CCC(=O)N/N=C/c1cn(Cc2ccc(Cl)cc2Cl)c2ccccc12	-4	8	-5	2	17	24*
CC(C)CCC(C)N=Cc1c(O)n(Cc2ccccc2)c(=O)c2ccccc12 (centres undefined)	1	.	-1	-26	-6	-4
CC(C)(C)NC(=O)CN(Cc1ccc(F)cc1)C(=O)Cn1nnc(-c2ccc(F)cc2)n1	58*	.	-5	-9	-2	-2
CCCC(=O)Nc1ccc(C#Cc2ccccc2)cc1	-9	54*	1	11	-6	-5
O=C(NCc1ccccc1)c1cnc(Cl)c(Cl)c1	-4	6	-1	13	-4	1
COc1ccc(CCNC(=O)CN2C(=O)NC(c3ccccc3)(c3ccccc3)C2=O)cc1	7	-1	5	16	-4	2
CO[C@H]1CN(C)C(=O)c2ccc(NC(=O)C3CCOCC3)cc2OC[C@@H](C)N(CC2CC2)C[C@H]1C	.	1	.	.	.	.
C[C@@H]1CCCCO[C@@H](CN(C)S(=O)(=O)c2ccc(Cl)cc2)[C@@H](C)CN([C@H](C)CO)C(=O)c2cc(NS(C)(=O)=O)ccc2O1	.	0	.	.	.	.
Cc1ccc(Cn2c(=O)n(-c3ccccc3)c(=O)c3ccc(C(=O)NCc4ccco4)cc32)cc1	0	8	0	0	6	-1
N#C/C(=C/c1ccc(N2CCCC2)c([N+](=O)[O-])c1)c1nc2ccccc2[nH]1	10	30	-2	21	36*	12*
CC1CC2=C(NC(=S)NC2c2cccc(F)c2)/C(=C/c2cccc(F)c2)C1 (centres undefined)	-7	.	-2	-3	30	2
O=C(C[C@@H]1C=C[C@H](NC(=O)c2ccccc2)[C@H](CO)O1)NCc1ccncn1	.	-1	.	.	.	.
Cc1cccc2c(N)c3c(nc12)N(C)CC3	-4	-1	-2	-1	-2	16*
Nc1nonc1-n1nnc(C(=O)N/N=C/c2ccccc2Cl)c1CSc1ccccc1	3	.	0	9	9	30*
O=C(CN1CCN(c2nc(-c3ccccc3)cs2)CC1)Nc1ccc2c(c1)OCO2	-9	-2	-2	0	-7	-3
CCOC(=O)N1CCC(N2C(=O)c3ccc(C(=O)Nc4cccc(OC)c4)cc3C2=O)CC1	-5	1	-1	-1	-5	11*
CCOc1ccc(/C=N/n2c(COc3ccccc3)n[nH]c2=S)cc1OC	2	3	0	16	-2	15*
Cc1cc(Cl)ccc1OC(C)C(=O)Nc1ccc(S(=O)(=O)Nc2cnc3ccccc3n2)cc1 (centres undefined)	-2	2	0	-13	21	14*
CO[C@@H](CN(C)Cc1cc(F)ccc1F)[C@H](C)CN(C(=O)Nc1ccc(C(F)(F)F)cc1)[C@@H](C)CO	.	-1	.	.	.	.
COc1cc(-c2nc(-c3ccc(NC(=O)c4ccc5c(c4)OCO5)cc3)no2)cc(OC)c1OC	10	.	8.0*	18	-8	-4
COc1ccc(Cn2nnc(C(=O)Nc3ccc(F)cc3)c2N)cc1	.	9	-5	0	-1	-1
SMILES	Vif inh	esBAF inh	SMARCA2 activ	SKN-1 inh	NadD inh	GRIN3A LBD mod
O=C(Nc1ccccn1)c1ccc(COc2ccccc2Cl)o1	-5	64*	5	17	4	-1
O=C(N/N=C/c1cccnc1)c1ccc(Cl)c(Cl)c1	-3	.	-1	2	-6	14*
COc1cccc(C(=O)Nc2nnc(SCC(=O)NC3CC3)s2)c1	4	10	0	15	-11	0
COc1ccc(CN(C)C[C@H]2Oc3ccc(NS(=O)(=O)c4ccc(Cl)cc4)cc3C(=O)N([C@H](C)CO)C[C@@H]2C)cc1	.	-2	.	.	.	.
O=C(O)C[C@H]1C[C@H]2c3cc(NC(=O)CC4CC4)ccc3O[C@H]2[C@H](CO)O1	.	1	.	.	.	.
COc1ccccc1Cc1c(-c2ccc(C)cc2)nc2ccc(Cl)cn12	.	63*	4	3	10	.
C[C@H]1CN([C@@H](C)CO)C(=O)c2cccc(NC(=O)C3CC3)c2O[C@H]1CN(C)C(=O)Nc1ccc(C(F)(F)F)cc1	.	-2	.	.	.	.
C[C@@H](NC(=O)C[C@@H]1CC[C@H](NC(=O)Nc2ccc3c(c2)OCO3)[C@@H](CO)O1)c1ccccc1	.	2	.	.	.	.
Oc1ccc(-c2csc(Nc3ccccn3)n2)c(O)c1	-2	80*	4	7	-7	36*
C[C@@H]1CN([C@H](C)CO)S(=O)(=O)c2ccc(C3=CCCCC3)cc2O[C@@H]1CN(C)S(=O)(=O)c1cn(C)cn1	.	2	.	.	.	.
NS(=O)(=O)c1ccc(Nc2nc(-c3ccc(O)cc3O)cs2)cc1	-3	.	0	-1	0	15*
O=C(CN1C(=O)NC2(CCc3ccccc32)C1=O)Nc1cccc(F)c1 (centres undefined)	-12	-8	-1	-7	-2	-1
Cc1ccc(C(=O)c2ccccc2C(=O)OCC(=O)N2CCCC2)cc1	10	43*	0	4	-1	0
N#C/C(=C\c1ccncc1)c1nc2ccccc2[nH]1	-5	.	-1	3	-1	-1
CCOc1ccc2nc(SCc3ccccc3C#N)sc2c1	-5	61*	7	14	-2	2
CO[C@H]1CN(C)C(=O)c2cc(NC(=O)C3CCC3)ccc2OC[C@@H](C)NC[C@H]1C	.	-1	.	.	.	.
Clc1ccc(-n2ncc3c(NCc4cccs4)ncnc32)cc1	3	31	3	3	10	7
C[C@@H]1CCCCO[C@H](CN(C)C(=O)Nc2ccccc2)[C@H](C)CN([C@@H](C)CO)C(=O)c2cc(NS(=O)(=O)c3cn(C)cn3)ccc2O1	.	1	.	.	.	.
CCCC1(C2CCCC2)NC(=O)NC1=O (centres undefined)	97*	1	-3	21	2	2
C/C(=N\Nc1cc(C)nc(NCc2ccccc2)n1)c1cccc([N+](=O)[O-])c1	-2	.	2	-18	2	3
CCOc1ccc(OCCOCCOc2ccccc2Cl)cc1	-6	.	4	0	-4	18*
CCOc1cccc(C(=O)Nc2cccc(C(C)=O)c2)c1	-5	-9	0	2	-1	-43
CN(C)S(=O)(=O)N1CCN(c2ccc([N+](=O)[O-])c(NC3CC3)c2)CC1	?	.	-2	-6	-1	3
Cn1c(=O)c2c(nc(N3CCc4ccccc4C3)n2Cc2ccc(Br)cc2)n(C)c1=O	19	-2	2	-7	1	11*
